Source: PubChem BioAssay (National Center for Advancing Translational Sciences (NCATS))
The list is not random: actives were taken first. Their share in the collection is about 19%.
TDP1 cell CPT: growth inhibition of DT40 Tdp1-/-;hTDP1 cells with camptothecin (screen for TDP1 inhibitors); Potency, µM (series often up to 46.2 µM), without a hit: at the top dose activity change, negative = growth inhibition, most hits filed as inhibitors; 12% of 420,000 active; chicken DT40 Tdp1-/-;hTDP1 cells + 20 nM CPT, ATP luminescence, 48 h; also: potency is read from the fitted curve at half-maximal effect; nearly all actives have a fitted effect of over 55% in size
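Chicken DT40 Tdp1-/- cells stably complemented with human TDP1 were seeded at 400 cells/well in medium containing 20 nM camptothecin, exposed to pin-transferred compounds, and grown at 37 °C for at least 48 hr. Viability was read as ATP luminescence.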
ELG1 DNA repair: blocks ELG1-dependent DNA repair in HEK293T cells; HEK293T ELG1-luciferase reporter, luminescence, 16 h; DNA damage induced by 5-fluorouridine; Potency, µM (series often up to 46.1 µM), for the others: at the highest dose activity change, negative = inhibition, usual class: inhibitors; 2.3% of 330,000 active; AID 504467; also: potency is read from the fitted curve at half-maximal effect; nearly all actives have a fitted effect of over 55% in size
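Step one: seed 2,000 cells per well. Step two: pin-transfer compound or DMSO alongside 5-fluorouridine. Step three: incubate 16 hr, 37 °C, 5% CO2. Step four: add ONE-Glo, wait 30 min, read luminescence.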
TDP1 block: TDP1 (human) enzyme inhibition | recombinant TDP1, AlphaScreen DNA substrate cleavage | 0.28% of 350,000 active | Potency, µM (top dose mostly 130 µM), inactives show at the top dose activity change, negative = inhibition, usual class: inhibitors | AID 485290; also: potency is read from the fitted curve at half-maximal effect; nearly all actives have a fitted effect of over 40% in size
Target sequence (Q9NUW8 whole entry, looked up): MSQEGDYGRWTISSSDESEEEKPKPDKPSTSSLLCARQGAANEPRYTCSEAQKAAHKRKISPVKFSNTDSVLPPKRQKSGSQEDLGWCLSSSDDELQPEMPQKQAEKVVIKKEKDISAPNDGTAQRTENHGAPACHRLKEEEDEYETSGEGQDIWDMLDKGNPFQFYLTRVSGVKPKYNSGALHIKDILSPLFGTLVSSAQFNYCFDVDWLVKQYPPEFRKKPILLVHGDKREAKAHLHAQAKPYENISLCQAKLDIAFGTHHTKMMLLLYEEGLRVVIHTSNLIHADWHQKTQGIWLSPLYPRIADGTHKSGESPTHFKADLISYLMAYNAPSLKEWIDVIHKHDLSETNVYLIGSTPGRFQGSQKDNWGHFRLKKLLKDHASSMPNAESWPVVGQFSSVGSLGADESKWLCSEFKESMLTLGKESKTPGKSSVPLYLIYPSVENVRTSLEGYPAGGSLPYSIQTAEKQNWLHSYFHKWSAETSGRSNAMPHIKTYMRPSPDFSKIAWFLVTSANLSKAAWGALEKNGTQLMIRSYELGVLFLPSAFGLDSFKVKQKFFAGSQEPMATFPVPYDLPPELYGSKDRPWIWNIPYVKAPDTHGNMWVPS
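Compounds were preincubated with Tdp1 (1 nM final) for 15 min at room temperature before substrate (15 nM final) started a 5 min reaction; beads (10 ug/ml final) were then added for 10 min before AlphaScreen detection.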
IL1B secr inh: inflammasome signaling inhibition, IL-1 beta readout; THP-1 LPS/ATP IL-1B secretion, AlphaLISA, 16 h; hits give low values; activity change, % at 57.5 µM; 4.7% of 360,000 active; in the data active = activity change below about -50%; inconclusive = mostly about -30% to -49%
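THP-1 cells pretreated 1 hr with compounds (up to 57.5 uM final), then stimulated with LPS (250 ng/mL final) plus ATP (1.25 mM final); secreted IL-1B measured by AlphaLISA after 16 hr, decreased signal indicating inhibition.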
Giardia kill: Giardia lamblia killing; Giardia lamblia trophozoite viability; activity change, % at 7.66 µM, hits read low; 0.15% of 340,000 active; AID 540267; in the data active = activity change below about -80%; inconclusive = between about -30% and that limit;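 also: parasites exposed to compound for two days anaerobically before the ATP read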
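Trophozoites 100 cells/well + cpd; 48 hrs, 37 deg C, anaerobic. ATPLite 1-Step added, 15-30 min RT, luminescence read (ATP-based viability).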
DT40 TDP1 no CPT: qHTS for Inhibitors of human tyrosyl-DNA phosphodiesterase 1 (TDP1): qHTS in cells in absence of CPT. DT40 Tdp1-/- hTDP1 cells, no CPT, ATP luminescence, 48 h. Potency, µM (titrated, usually from 46.2 µM), for the others: at the highest dose activity change, negative = growth inhibition, hits mostly inhibitors. 15% of 420,000 active; also: potency is read from the fitted curve at half-maximal effect; nearly all actives have a fitted effect of over 55% in size
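Seeded 400 DT40-hTDP1 cells/well (vehicle DMSO, no 20 nM CPT); pinned compounds; ≥48 hr at 37 °C; CellTiter-Glo luminescence as viability measure.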
An asterisk follows results filed as active; ? = inconclusive; . = no result shown; [ ] = another dose, or the depositor's remark. Unless noted, calls follow the shape of the dose curve; as a rule, active = well fitted curve in the direction sought with a large enough effect; inconclusive = small, poorly fitted or top-dose-only effect, or another doubt; inactive = no such curve, though single readings can be large; an effect the other way counts as inactive or inconclusive. % is scaled to controls: 0 for no effect and ±100 for the full control effect.

SMILES	TDP1 cell CPT	ELG1 DNA repair	TDP1 block	IL1B secr inh	Giardia kill	DT40 TDP1 no CPT
O=C(CCN1CCOCC1)c1ccc(Br)cc1	3.3µM*	2%	2%	-91*	2	2.6µM*
CCCC[C@@H]1CNCCN1CCCc1cc(OC)c(OC)c(OC)c1	-22%	?	-20%	-10	-13	-4%
CN(N=O)C(=O)N[C@H]1C(O)OC(CO)[C@@H](O)[C@H]1O (some centres not stated)	-22%	.	9%[56.1 µM]	.	.	-8%
O=c1c2ccccc2sn1-c1ccccc1F	2.6µM*	.	.	-107*	.	2.9µM*
Cc1ccc(-n2nc(C)c3c(C)cc(=O)n(CC(=O)NCc4ccc(OC(C)C)cc4)c32)cc1	-15%	.	10%	.	.	-11%
COc1ccc(C(=O)n2nnc3ccccc32)cc1Br	16µM*	35%	7%	-14	2	?
Cc1ccc(C)c(NC(=O)c2ccc(=O)n(Cc3ccc(F)cc3)c2)c1	?	.	-10%	.	.	?
COc1ccc(C2=NS(=O)(=O)N(C)C(C(=O)NCc3cccs3)=C2)cc1OC	15µM*	?	.	-1	-18	?
O=C1N(c2ccccc2C(F)(F)F)OC1(Cc1ccccc1)c1ccccc1 (configuration not stated)	-22%	?	1%	-80*	9	?
CC(NC(=O)CCCCCCN1C(=O)c2ccccc2C1=O)c1ccc2c(c1)CCCC2 (configuration not stated)	23µM*	23µM*	0%	-10	-8	?
COc1ccc(-c2cnc3c(NC(C)=O)cc(-c4cccc(C(=O)NCCN(C)C)c4)cn23)cc1OC	?	.	.	?	.	12µM*
CCOc1ccccc1NC(=O)Cn1c(=O)n(Cc2ccc(C(=O)NCCCOC)cc2)c(=O)c2ccccc21	-3%	.	-5%	.	.	-15%
CCOC(=O)c1cnc(-n2nc(C)cc2C)nc1Nc1ccc2c(c1)OCO2	.	?	-4%	.	.	.
CC(=O)/C=C/c1ccc2ccccc2n1	5.2µM*	-23%	0%	-120*	9	2.6µM*
Cc1occc1C(=O)N/N=C/c1ccc(Cl)c([N+](=O)[O-])c1	?	?	-3%	-72*	-1	?
COc1ccccc1N1CCN(S(=O)(=O)CCNC(=O)c2cccc(F)c2)CC1	?	-15%	.	-14	2	?
CC(C)Cc1ccc(-c2ccc3nccn3c2)cc1	?	.	.	7	.	18µM*
O=C(Oc1oc(-c2ccco2)nc1C=Nc1ccccc1)c1ccco1	3.7µM*	?	-3%	?	-2	4.6µM*
O=C(NCCC1CCCCN1S(=O)(=O)c1cccs1)C(=O)Nc1ccc(F)cc1 (configuration not stated)	?	-17%	2%	-63*	8	?
CCCOC(=O)c1ccc(Oc2coc3c(CN(CC)CC)c(O)ccc3c2=O)cc1	-7%	2%	1%	-5	0	?
CCOc1ccc(CCNC(=O)COC(=O)c2[nH]c(C)c(C(C)=O)c2C)cc1OCC	?	.	.	-7	.	21µM*
COc1ccccc1Nc1cc(C(=O)NCCCN(C)c2ccccc2)c2ccccc2n1	?	.	1%	.	.	?
CCOC(=O)c1c(C)[nH]c(C(=O)COC(=O)c2ccco2)c1C	-19%	?	-4%	16	19	-8%
COc1ccccc1N1CCN(C(c2cccs2)C(C)NC(=O)c2ccco2)CC1 (configuration not stated)	?	?	4%	3	-22	?
C=CCn1cc(/C=N/NC(=O)COc2cccc3cccnc23)c2ccccc21	15µM*	-39%	8%	-14	-14	16µM*
COc1ccc(C2=NS(=O)(=O)N(C)C(C(=O)N3CCc4ccccc4C3)=C2)cc1OC	18µM*	18µM*	.	37	14	9.2µM*
